PubChem BioAssay AID1479 (National Center for Advancing Translational Sciences (NCATS), 2009)
About 820 (0.29%) of roughly 280,000 compounds were called active. Roughly 1% stayed inconclusive and do not appear here. Calls follow the shape of the dose curve; as a rule, active = well fitted curve in either direction with a large enough effect; inconclusive = small, poorly fitted or top-dose-only effect; inactive = flat fitted curve, though single readings scatter. This excerpt belongs to a sample that is enriched for actives.

Assay: Total Fluorescence Counterscreen for Inhibitors of the Interaction of Thyroid Hormone Receptor and Steroid Receptor Coregulator 2
Conditions: TRb/SRC2 Texas Red total fluorescence interference; series mostly up to 201 µM; fluorescence change, negative = quenching: at the top concentration
Text: NIH Molecular Libraries Probe Production Network [MLPCN]
NIH Chemical Genomics Center [NCGC]
Assay Provider: R. Kip Guy, St. Jude Children's Research Hospital
Thyroid receptor (TR) regulates many homeostatic processes including basal metabolism, cardiovascular function, body weight, and lipid trafficking. TR modulators are potential therapeutics for obesity and hyperlipidemias but current thyroid analogs have undesirable side effects, particularly cardiac stimulation. To identify inhibitors that specifically prevent the interaction of TR with the steroid receptor […] 2 (SRC2), a fluorescence polarization assay was screened. This assay detects interaction of the ligand-binding domain of human TRb with a Texas Red labeled SRC2 peptide, corresponding to a 20 amino acid region of the nuclear receptor interaction domain (Arnold et al., 2006). Total fluorescence (555 nm excitation and 632 nm emission) was measured to identify potential fluorescent and light absorbing compounds. Such compounds may be artifacts that interfere with the fluorescence polarization assay.
Arnold, L. A.; Estebanez-Perpina, E.; Togashi, M.; Shelat, A.; Ocasio, C. A.; McReynolds, A. C.; Nguyen, P.; Baxter, J. D.; Fletterick, R. J.; Webb, P.; Guy, R. K. A high-throughput screening method to identify small molecule inhibitors of thyroid hormone receptor coactivator binding. Sci STKE 2006, p 13.
NCGC Assay Protocol Summary:
For screening, 5 uL/well 0.6 uM TRb and 20 nM SRC2 Texas Red in protein buffer (20mM Tris hydrochloride, 100mM NaCl, 10% glycerol, 1mM EDTA, 0.01% NP-40, 1mM DTT, 1uM T3 and 5% DMSO) was dispensed into black solid 1536-well plates (Grenier) using a solenoid-based dispenser. Following transfer of 23 nL compound or DMSO vehicle by a pin tool, the plates were centrifuged 15 s at 1000 RPM and incubated 5 hr at ambient temperature. The plates were read by an Envision (Perkin Elmer) to detect fluorescence polarization of SRC2 Texas Red (555 nm excitation and 632 nm emission). Data were normalized to unbound (all components except TRb) and bound SRC2 Texas Red controls. Total fluorescence (TF) was calculated as follows: TF = S + 2P where S and P are fluorescence readings in the parallel and perpendicular channels, respectively.
Keywords: NIH Roadmap, MLPCN, MLI, MLSMR, qHTS, NCGC, qHTS, thyroid hormone receptor, steroid receptor coactivator, fluorescence polarization
% is scaled to controls: 0 for no effect and ±100 for the full control effect; potency is read from the fitted curve at half-maximal effect; tags tell the direction and shape of the fitted curve or compound fluorescence and quenching.

| SMILES | Potency | fluorescence change, negative = quenching |
| --- | --- | --- |
| CCOP(OCC)OCC | – | -0.876% (inactive) |
| CCC(C)(C)c1ccc(O)c(C(C)(C)CC)c1 | – | -0.0155% (inactive) |
| CCCN(CCOc1c(Cl)cc(Cl)cc1Cl)C(=O)n1ccnc1 | inactive | – |
| O=C1NC(=O)N(c2ccccc2)C(=O)/C1=C/c1ccc([N+](=O)[O-])s1 | 44.7 µM [fluorescent] (active) | – |
| Clc1ccc([C@@]2(Cn3cncn3)C[C@H](Br)CO2)c(Cl)c1 | – | 0.213% (inactive) |
| CCCCC(=O)N/N=C/c1c(O)n(CC)c(=S)n(CC)c1=O | 0.316 µM [quencher] (active) | – |
| Fc1ccc(Oc2ccnc3cc(Cl)cc(Cl)c23)cc1 | – | -9.31% (inactive) |
| CC(C)OC(=O)Nc1ccccc1 | – | -3.86% (inactive) |
| CCOP(=O)(OCC)SCS(=O)(=O)C(C)(C)C | – | -3.78% (inactive) |
| CCC/C(=N\OCC)C1=C(O)CC(CC(C)SCC)CC1=O (stereo not given) | – | -0.248% (inactive) |
